{
  "source": "PubChem BioAssay",
  "note": "The source made the active and inactive calls.",
  "data": [
    {"target": "Dihydroorotate dehydrogenase (quinone), mitochondrial (Plasmodium falciparum (isolate 3D7)) (UniProt Q08210)", "sequence (Q08210 whole entry, looked up)": "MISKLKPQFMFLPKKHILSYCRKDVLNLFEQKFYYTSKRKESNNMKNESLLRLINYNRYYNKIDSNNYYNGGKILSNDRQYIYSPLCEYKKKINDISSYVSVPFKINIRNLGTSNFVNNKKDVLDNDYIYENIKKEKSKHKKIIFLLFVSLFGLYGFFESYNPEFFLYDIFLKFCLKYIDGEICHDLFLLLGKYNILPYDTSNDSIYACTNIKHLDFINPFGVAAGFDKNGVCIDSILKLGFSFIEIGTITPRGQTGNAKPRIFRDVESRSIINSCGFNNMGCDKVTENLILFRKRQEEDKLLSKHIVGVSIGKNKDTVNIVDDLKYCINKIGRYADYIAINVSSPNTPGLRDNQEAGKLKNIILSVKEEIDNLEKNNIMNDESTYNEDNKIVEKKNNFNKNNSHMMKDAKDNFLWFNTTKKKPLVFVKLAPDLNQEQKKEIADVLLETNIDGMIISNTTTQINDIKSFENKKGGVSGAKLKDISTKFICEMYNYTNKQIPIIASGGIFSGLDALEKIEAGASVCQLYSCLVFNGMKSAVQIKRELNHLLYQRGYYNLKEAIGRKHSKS", "experiment": "inhibition of P. falciparum DHODH – biochemical, C-terminal His tag, absorbance 600 nm, primary screen (AID 1175);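 also: recombinant parasite enzyme with a five histidine tag at its C terminus; test concentration not given here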", "settings": "PfDHODH enzyme, DCIP absorbance 600 nm; higher = more signal, called active from +8 up or from −8 down", "values": [
      {"smiles": "COC(=O)[C@@]1(Cc2ccc(OC)cc2)[C@H]2c3cc(C(=O)N4CCCC4)n(CCc4ccccn4)c3C[C@H]2CN1C(=O)c1ccccc1", "composite z-score": "-0.362 (inactive)"},
      {"smiles": "CC(=O)N1Cc2ccccc2C[C@@]2(N=C(c3ccc(OCCCO)cc3)O[C@H]2c2ccccc2)C1=O", "composite z-score": "-0.847 (inactive)"},
      {"smiles": "CC(C)NC(=O)[C@@]1(c2ccc([N+](=O)[O-])cc2)CC(=O)N(C(C)C)[C@@H]1c1ccc(CO)cc1", "composite z-score": "-1.53 (inactive)"},
      {"smiles": "CC(C)C(O)C1C=CC2C(=O)N(C)C(=O)C2N1N1CCCCC1", "note": "(stereo not drawn)", "composite z-score": "-0.0607 (inactive)"},
      {"smiles": "CCCC[C@@H]1C[C@H]1[C@@H](NC(=O)c1ccccc1)c1ccccc1", "composite z-score": "-0.113 (inactive)"},
      {"smiles": "CCN(CC)c1ccc(N2CC=CC34O[C@@H]5/C=C\\CCCOC(=O)C5[C@H]3C(=O)N(CCCO)[C@@H]4C2=O)cc1", "note": "(stereo partly drawn)", "composite z-score": "-0.423 (inactive)"},
      {"smiles": "COc1ccc(C(O)C2C=CC3C(=O)N(c4ccccc4)C(=O)C3N2Nc2ccccc2)c2ccccc12", "note": "(stereo not drawn)", "composite z-score": "0.896 (inactive)"},
      {"smiles": "O=[N+]([O-])c1ccc(C[n+]2ccc(CCCO)cc2)o1", "composite z-score": "0.403 (inactive)"},
      {"smiles": "C[N+](C)(C)CCCCNC(=O)[C@H]1C[C@H]2C(=O)N3CCC[C@H]3C(=O)N2[C@H]1c1ccc(O)cc1", "composite z-score": "-30.3 (active)"},
      {"smiles": "COCCOC(=O)N1C(=O)[C@@]2(c3ccccc31)[C@H](C(=O)N1CCCCCCC1)[C@H]1C(=O)O[C@H](c3ccccc3)[C@H](c3ccccc3)N1[C@@H]2c1ccccc1OCCO", "composite z-score": "-0.089 (inactive)"},
      {"smiles": "C=CCC(OC(C)=O)[C@@H]1[C@@H](N(Cc2ccc(-c3ccccc3)cc2)C(=O)c2ccc(C)cc2)c2cc(OCCCO)ccc2N1C(=O)Cc1ccc(OC)cc1", "note": "(stereo partly drawn)", "composite z-score": "-1.17 (inactive)"},
      {"smiles": "COC(=O)[C@@]1(Cc2ccc(OC)cc2)[C@H]2c3cc(C(=O)N4CCCC4)n(C[C@H](O)CO)c3C[C@H]2CN1C(=O)c1ccccc1", "composite z-score": "-0.475 (inactive)"},
      {"smiles": "O=C1O[C@H](c2ccccc2)[C@H](c2ccccc2)N2[C@H]1[C@@H](C(=O)NC[C@H](O)c1ccccc1)[C@]1(C(=O)Nc3ccc(C#CC4=CCCCC4)cc31)[C@H]2c1ccc(O)cc1", "composite z-score": "-2.16 (inactive)"},
      {"smiles": "COc1ccc([Si](C)(C)[C@@H]2[C@@H](CCO)O[C@]3(C(=O)N(Cc4ccccc4)c4ccc(N(C=O)c5ccccc5)cc43)[C@H]2C)cc1", "composite z-score": "0.186 (inactive)"},
      {"smiles": "COc1cc(NN2C(C(O)c3ccccc3)C=CC3C(=O)N(c4ccccc4)C(=O)C32)cc(OC)c1OC", "note": "(stereo not drawn)", "composite z-score": "-1.37 (inactive)"},
      {"smiles": "CN(C)CCCCNC(=O)[C@@H]1C[C@@H]2C(=O)N[C@@H](CCCCN)C(=O)N2[C@@H]1c1cccc(OCCO)c1", "composite z-score": "-0.318 (inactive)"},
      {"smiles": "COc1c(C)cc(-c2cc3c(c(-c4ccccc4)n2)[Si](C(C)C)(C(C)C)O[C@H]3c2ccccc2)cc1C", "composite z-score": "-1.21 (inactive)"},
      {"smiles": "[N-]=[N+]=NCc1ccccc1C[C@]1(C(=O)NCc2ccccc2)COC(c2ccc(OCCCO)cc2)=N1", "composite z-score": "1.1 (inactive)"},
      {"smiles": "C=CCOC(=O)[C@@H]1[C@H]2C(=O)O[C@H](c3ccccc3)[C@H](c3ccccc3)N2[C@H](c2ccc(OCCOC(=O)[C@H]3C[C@H]4C(=O)N[C@@H](CCCC[N+](C)(C)C)C(=O)N4[C@H]3c3cccc(OCCO)c3)cc2)[C@@]12C(=O)Nc1ccc(I)cc12", "composite z-score": "-0.483 (inactive)"},
      {"smiles": "O=C1OCC=C[C@H]2OC34C=CCN(c5ccc(Cl)cc5)C(=O)[C@H]3N(CCCO)C(=O)[C@@H]4[C@@H]12", "note": "(stereo partly drawn)", "composite z-score": "-0.486 (inactive)"},
      {"smiles": "O=c1cccc(-c2ccccc2)o1", "composite z-score": "-0.403 (inactive)"},
      {"smiles": "C=C(COC)C(=O)CC[C@H](OC(=O)c1cccnc1)c1ccccc1OCCO", "composite z-score": "-0.414 (inactive)"},
      {"smiles": "CCCCCN1CC=CC23O[C@@H]4C=CCCOC(=O)C4[C@H]2C(=O)N(CCCO)[C@@H]3C1=O", "note": "(stereo partly drawn)", "composite z-score": "-1.36 (inactive)"},
      {"smiles": "CCN(CC)c1ccc(N2CC=CC34O[C@@H]5C=CCOC(=O)[C@@H]5[C@H]3C(=O)N(CCCCCO)[C@@H]4C2=O)cc1", "note": "(stereo partly drawn)", "composite z-score": "0.618 (inactive)"},
      {"smiles": "C#C[C@H]1Oc2ccccc2S(=O)(=O)N2CCC[C@@H]12", "composite z-score": "0.112 (inactive)"},
      {"smiles": "O=C1C2C=CC(C(O)c3ccc(B(O)O)cc3)N(Nc3ccc([N+](=O)[O-])cc3)C2C(=O)N1c1ccccc1", "note": "(stereo not drawn)", "composite z-score": "-3.05 (inactive)"},
      {"smiles": "O=C1OCCC/C=C\\[C@H]2OC34C=CCN(CCN5CCOCC5)C(=O)[C@H]3N(CCO)C(=O)[C@@H]4C12", "note": "(stereo partly drawn)", "composite z-score": "0.71 (inactive)"},
      {"smiles": "CC(=O)n1cc(C(O)C2C=CC3C(=O)N(c4ccccc4)C(=O)C3N2Nc2ccc(C#N)cc2)c2ccccc21", "note": "(stereo not drawn)", "composite z-score": "-0.796 (inactive)"}
    ]}
  ]
}
